Results from PubChem BioAssay AID1159580 (chemical genetic matrix, 2015).
Hit rate of the full screen: of about 5,500 compounds, about 2,000 (36%) were called active. Not shown: some 18% with an inconclusive outcome. Rule as the data show it: active = normalized growth mostly below about 0.91 (no sharp cut-off); inconclusive = no clear call, values can overlap the other calls; inactive = mostly above about 0.92. Some of the results follow.

Test: chemical genetic growth profiling, strain panel (AID 1159580);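 also: tested at 20 µM; growth read once vehicle control cultures reached saturation at 30 °C; 1 = growth at the plate median or of vehicle wells; lower values mean less growth of the strain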
Conditions: growth OD
[1] = S. cerevisiae deletion strains, locus YAL013W, strain DEP1, active compounds read low
[2] = S. cerevisiae deletion strains, locus YBR229C, strain ROT2, active compounds read low
[3] = S. cerevisiae deletion strains, locus YCL061C, strain MRC1, active compounds read low
[4] = S. cerevisiae deletion strains, locus YDL101C, strain DUN1, active compounds read low
[5] = S. cerevisiae deletion strains, locus YDR150W, strain NUM1, active compounds read low
[6] = S. cerevisiae deletion strains, locus YEL061C, strain CIN8, active compounds read low
[7] = S. cerevisiae deletion strains, locus YGR078C, strain PAC10, active compounds read low
[8] = S. cerevisiae deletion strains, locus YHR030C, strain SLT2, active compounds read low
[9] = S. cerevisiae deletion strains, locus YHR087W, strain rtc3, active compounds read low
[10] = S. cerevisiae deletion strains, locus YJR043C, strain POL32, active compounds read low
[11] = S. cerevisiae deletion strains, locus YJR075W, strain HOC1, active compounds read low
[12] = S. cerevisiae deletion strains, locus YLR039C, strain RIC1, active compounds read low
[13] = S. cerevisiae deletion strains, locus YLR058C, strain SHM2 (second series), active compounds read low
[14] = S. cerevisiae deletion strains, locus YLR085C, strain ARP6, active compounds read low
[15] = S. cerevisiae deletion strains, locus YLR262C, strain YPT6, active compounds read low
[16] = S. cerevisiae deletion strains, locus YML094W, strain GIM5, active compounds read low
[17] = S. cerevisiae deletion strains, locus YMR219W, strain ESC1, active compounds read low
[18] = S. cerevisiae deletion strains, locus YMR263W, strain SAP30, active compounds read low
[19] = S. cerevisiae deletion strains, locus YNL153C, strain GIM3, active compounds read low
[20] = S. cerevisiae deletion strains, locus YNL298W, strain CLA4 (second series), active compounds read low
[21] = S. cerevisiae deletion strains, locus YNL322C, strain KRE1, active compounds read low
[22] = S. cerevisiae deletion strains, locus YNR030W, strain Alg12, active compounds read low
[23] = S. cerevisiae deletion strains, locus YOL006C, strain TOP1, active compounds read low
[24] = S. cerevisiae deletion strains, locus YPL055C, strain LGE1, active compounds read low
[25] = S. cerevisiae deletion strains, locus YPL241C, strain CIN2, active compounds read low
[26] = S. cerevisiae deletion strains, locus YPR135W, strain CTF4, active compounds read low
[27] = S. cerevisiae strains, strain wild type, active compounds read low

Measured: normalized growth

CSc1cccc(NC(=S)N=CN(C)C)c1
active: [9] 1.12 [resistant] | [12] 0.73 | [14] 0.618 | [20] 0.798 | [23] 0.393
inactive: [1] 0.977 | [2] 1.01 | [3] 0.954 | [4] 0.944 | [5] 0.974 | [6] 0.997 | [7] 0.977 | [8] 0.882 | S. cerevisiae deletion strains, locus YJL187C, strain SWE1, active compounds read low 0.988 | [10] 0.961 | [11] 1.05 | [13] 1.03 | [15] 0.932 | [16] 0.96 | [17] 1 | [18] 0.983 | S. cerevisiae deletion strains, locus YNL128W, strain TEP1, active compounds read low 0.962 | [19] 0.963 | [21] 1 | [22] 0.958 | [24] 1.02 | [25] 0.898 | [26] 0.787 | [27] 0.933

COc1ccccc1Oc1ccc(C(F)(F)F)cc1NC(=O)NC(=O)c1ccccc1F
inactive: [1] 0.997 | [2] 1 | [3] 0.972 | [4] 0.968 | S. cerevisiae deletion strains, locus YDL134C, strain PPH21, active compounds read low 0.984 | [5] 1.02 | [6] 0.979 | [7] 0.979 | [8] 1 | [9] 1.06 | [10] 0.984 | [11] 1.02 | [12] 0.964 | [13] 1 | [14] 1.02 | [15] 1.02 | [16] 1.02 | [17] 0.994 | [18] 1.01 | [19] 1 | [20] 0.958 | [21] 0.995 | [22] 1.03 | [23] 0.966 | [24] 1.04 | [25] 0.992 | [26] 0.957 | [27] 0.974

Cc1cc(Oc2ccc(C(F)(F)F)cc2NS(C)(=O)=O)cc(C)c1Cl
inactive: S. cerevisiae deletion strains, locus YAR019C, strain CDC15, active compounds read low 0.992 | S. cerevisiae deletion strains, locus YBL105C, strain PKC1, active compounds read low 0.988 | S. cerevisiae deletion strains, locus YBR135W, strain CKS1, active compounds read low 0.995 | S. cerevisiae deletion strains, locus YBR136W, strain MEC1, active compounds read low 0.991 | S. cerevisiae deletion strains, locus YBR160W, strain CDC28, active compounds read low 0.988 | S. cerevisiae deletion strains, locus YDL017W, strain CDC7, active compounds read low 0.982 | S. cerevisiae deletion strains, locus YDL028C, strain MPS1, active compounds read low 0.998 | [4] 0.979 | S. cerevisiae deletion strains, locus YDL108W, strain KIN28, active compounds read low 0.995 | S. cerevisiae deletion strains, locus YDL132W, strain cdc53, active compounds read low 0.989 | S. cerevisiae deletion strains, locus YDL214C, strain PRR2, active compounds read low 0.961 | S. cerevisiae deletion strains, locus YDR052C, strain DBF4, active compounds read low 0.996 | S. cerevisiae deletion strains, locus YDR054C, strain cdc34, active compounds read low 0.995 | S. cerevisiae deletion strains, locus YDR226W, strain ADK1, active compounds read low 0.979 | S. cerevisiae deletion strains, locus YDR477W, strain SNF1, active compounds read low 0.978 | S. cerevisiae deletion strains, locus YER123W, strain YCK3, active compounds read low 0.95 | S. cerevisiae deletion strains, locus YER133W, strain GLC7, active compounds read low 0.974 | S. cerevisiae deletion strains, locus YFL009W, strain cdc4, active compounds read low 0.995 | S. cerevisiae deletion strains, locus YFL029C, strain CAK1, active compounds read low 0.981 | S. cerevisiae deletion strains, locus YFR003C, strain YPI1, active compounds read low 0.986 | S. cerevisiae deletion strains, locus YFR019W, strain FAB1, active compounds read low 0.984 | S. cerevisiae deletion strains, locus YFR028C, strain CDC14, active compounds read low 0.995 | S. cerevisiae deletion strains, locus YGR040W, strain KSS1, active compounds read low 0.985 | S. cerevisiae deletion strains, locus YGR052W, strain FMP48, active compounds read low 0.986 | S. cerevisiae deletion strains, locus YGR092W, strain DBF2, active compounds read low 0.889 | S. cerevisiae deletion strains, locus YHR079C, strain IRE1, active compounds read low 0.873 | S. cerevisiae deletion strains, locus YHR082C, strain KSP1, active compounds read low 1.03 | S. cerevisiae deletion strains, locus YHR205W, strain SCH9, active compounds read low 0.902 | S. cerevisiae deletion strains, locus YIL147C, strain SLN1, active compounds read low 0.993 | S. cerevisiae deletion strains, locus YJL095W, strain BCK1, active compounds read low 0.891 | S. cerevisiae deletion strains, locus YJL128C, strain PBS2, active compounds read low 0.947 | S. cerevisiae deletion strains, locus YJL157C, strain FAR1, active compounds read low 0.963 | S. cerevisiae deletion strains, locus YJR016C, strain ILV3, active compounds read low 0.986 | S. cerevisiae deletion strains, locus YJR066W, strain TOR1 (second series), active compounds read low 0.928 | S. cerevisiae deletion strains, locus YJR066W, strain TOR1, active compounds read low 1.01 | S. cerevisiae deletion strains, locus YKL048C, strain ELM1, active compounds read low 0.985 | S. cerevisiae deletion strains, locus YKL067W, strain YNK1, active compounds read low 0.957 | S. cerevisiae deletion strains, locus YKL101W, strain HSL1, active compounds read low 0.961 | S. cerevisiae deletion strains, locus YKL193C, strain SDS22, active compounds read low 0.989 | S. cerevisiae deletion strains, locus YKL203C, strain TOR2, active compounds read low 1.02 | S. cerevisiae deletion strains, locus YLR133W, strain CKI1, active compounds read low 0.96 | S. cerevisiae deletion strains, locus YLR403W, strain SFP1, active compounds read low 0.939 | S. cerevisiae deletion strains, locus YML070W, strain DAK1, active compounds read low 0.931 | S. cerevisiae deletion strains, locus YMR001C, strain CDC5, active compounds read low 0.989 | S. cerevisiae deletion strains, locus YMR205C, strain PFK2 (second series), active compounds read low 0.972 | S. cerevisiae deletion strains, locus YMR277W, strain FCP1, active compounds read low 0.991 | S. cerevisiae deletion strains, locus YNL006W, strain LST8, active compounds read low 0.983 | S. cerevisiae deletion strains, locus YNL020C, strain ARK1, active compounds read low 0.914 | S. cerevisiae deletion strains, locus YNL161W, strain CBK1, active compounds read low 0.985 | S. cerevisiae deletion strains, locus YNL183C, strain NPR1, active compounds read low 0.981 | S. cerevisiae deletion strains, locus YNL207W, strain RIO2, active compounds read low 0.987 | S. cerevisiae deletion strains, locus YNL222W, strain SSU72, active compounds read low 0.996 | S. cerevisiae deletion strains, locus YNL307C, strain MCK1 (second series), active compounds read low 0.939 | S. cerevisiae deletion strains, locus YOL078W, strain AVO1, active compounds read low 0.995 | S. cerevisiae deletion strains, locus YOL136C, strain PFK27, active compounds read low 0.939 | S. cerevisiae deletion strains, locus YOR061W, strain CKA2, active compounds read low 0.923 | S. cerevisiae deletion strains, locus YOR119C, strain RIO1, active compounds read low 1.04 | S. cerevisiae deletion strains, locus YOR231W, strain MKK1, active compounds read low 0.902 | S. cerevisiae deletion strains, locus YOR329C, strain SCD5, active compounds read low 0.984 | S. cerevisiae deletion strains, locus YPL031C, strain PHO85, active compounds read low 0.971 | S. cerevisiae deletion strains, locus YPL153C, strain RAD53, active compounds read low 0.981 | S. cerevisiae deletion strains, locus YPL204W, strain HRR25, active compounds read low 0.947 | S. cerevisiae deletion strains, locus YPL209C, strain IPL1, active compounds read low 0.987 | S. cerevisiae deletion strains, locus YPR025C, strain CCL1, active compounds read low 0.993 | S. cerevisiae deletion strains, locus YPR106W, strain ISR1, active compounds read low 0.985 | S. cerevisiae deletion strains, locus YPR111W, strain DBF20, active compounds read low 0.973 | S. cerevisiae deletion strains, strain NNK1, active compounds read low 0.984 | S. cerevisiae deletion strains, strain TSCII, active compounds read low 0.993
active: [8] 0.802 | S. cerevisiae deletion strains, locus YLR113W, strain HOG1, active compounds read low 0.75 | S. cerevisiae deletion strains, locus YPL256C, strain CLN2, active compounds read low 0.827
